In the GenesisPotency data set:
In all, about 290,000 compounds went through this assay and about 3,000 (1%) were called active. Cut-off read from the data, not from the text of the source: active = inhibition mostly above about 36% (no sharp cut-off); inactive = mostly below about 34%. Shown is part of a subset that was picked to be rich in actives.

molecular target: T1, Nucleotide-binding oligomerization domain-containing protein 1, Homo sapiens (UniProt Q9Y239); experiment: inhibition of NOD1-driven NF-kB reporter – cell-based, luminescence, uHTS, primary screen (AID 1578)
T1 sequence (whole entry): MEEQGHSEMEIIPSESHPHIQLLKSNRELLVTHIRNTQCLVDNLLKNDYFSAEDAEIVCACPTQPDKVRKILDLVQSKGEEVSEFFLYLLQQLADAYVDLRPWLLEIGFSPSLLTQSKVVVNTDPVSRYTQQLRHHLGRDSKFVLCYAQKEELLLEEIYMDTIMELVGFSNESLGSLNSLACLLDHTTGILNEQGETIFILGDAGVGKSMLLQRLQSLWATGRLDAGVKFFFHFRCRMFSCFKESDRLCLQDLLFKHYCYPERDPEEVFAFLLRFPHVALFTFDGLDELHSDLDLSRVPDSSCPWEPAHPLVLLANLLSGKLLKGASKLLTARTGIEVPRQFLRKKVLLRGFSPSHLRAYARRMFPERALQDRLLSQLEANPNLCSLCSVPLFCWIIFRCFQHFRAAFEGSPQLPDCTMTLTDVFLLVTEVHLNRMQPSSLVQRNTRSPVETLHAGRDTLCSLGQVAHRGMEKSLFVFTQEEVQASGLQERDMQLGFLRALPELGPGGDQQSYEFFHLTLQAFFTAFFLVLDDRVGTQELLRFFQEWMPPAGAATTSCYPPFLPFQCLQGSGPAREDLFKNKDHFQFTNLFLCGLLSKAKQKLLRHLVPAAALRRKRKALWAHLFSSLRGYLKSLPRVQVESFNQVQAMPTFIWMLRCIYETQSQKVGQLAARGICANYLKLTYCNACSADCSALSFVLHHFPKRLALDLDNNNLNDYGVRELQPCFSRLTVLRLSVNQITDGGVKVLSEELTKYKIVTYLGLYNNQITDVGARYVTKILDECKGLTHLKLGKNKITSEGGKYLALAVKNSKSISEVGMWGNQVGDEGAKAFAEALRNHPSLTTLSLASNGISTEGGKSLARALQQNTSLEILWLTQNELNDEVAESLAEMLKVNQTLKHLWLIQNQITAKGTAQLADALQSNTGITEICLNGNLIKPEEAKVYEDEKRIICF

Q: `CCCCCn1c(=O)c(C(=O)Nc2cnccn2)c(O)c2ccccc21` was tested. Which outcome did it give?
A: The outcome was “active”.

Q: For `CC(=O)c1c(C)n(C2CCCCC2)c2ccc(O)cc12`, which outcome is on record?
A: The outcome was “active”.

Q: For `C=C1C(=O)O[C@@H]2C[C@@H](C)[C@@H]3C4OC4C(=O)[C@@]3(C)[C@@H](O)[C@H]12` (some centres undefined), which outcome is on record?
A: Its outcome is “active”.

Q: With `CCn1nc(/C=C/c2ccccc2)nc2c(=O)n(C)c(=O)nc1-2` as the compound, how does the outcome read?
A: Its outcome is “active”.

Q: With `CCC(C)C(NC(=O)CCCNC(=O)CCC(=O)OC1O[C@H]2OC3(C)CC[C@H]4[C@H](C)CCC(C1C)C24OO3)C(=O)O` (some centres undefined) as the compound, how does the outcome read?
A: Its outcome is “active”.

Q: How did the outcome turn out when `O=c1c2ccccc2nc(/C=C/c2ccc([N+](=O)[O-])o2)n1-c1ccc(O)cc1` was run?
A: Its outcome is “active”.

Q: With `C=C1C(=O)O[C@@H]2C[C@@H](C)[C@@H]3C=CC(=O)[C@@]3(C)[C@@H](OC(=O)CC(=O)O[C@H]3[C@@H]4C(=C)C(=O)O[C@@H]4C[C@@H](C)[C@@H]4C=CC(=O)[C@]43C)[C@H]12` as the compound, how does the outcome read?
A: The outcome was “active”.

Q: Which outcome does the source give for `O=Cc1cn(Cc2cccc([N+](=O)[O-])c2)c2ccccc12` here?
A: The outcome was “active”.

Q: With `CCCCCCn1c(=O)c(C(=O)Nc2cnccn2)c(O)c2ccccc21` as the compound, how does the outcome read?
A: Its outcome is “active”.

Q: For `CC(C)CC(NC(=O)CCCNC(=O)CCC(=O)OC1O[C@H]2OC3(C)CC[C@H]4[C@H](C)CCC(C1C)C24OO3)C(=O)O` (some centres undefined), which outcome is on record?
A: The outcome was “active”.

Q: With `Cc1nc2c(=O)n(C)c(=O)nc-2n(C)n1` as the compound, how does the outcome read?
A: Its outcome is “active”.

Q: With `C[C@H]1CCC[C@@H](O)CCC/C=C/c2cc(O)cc(O)c2C(=O)O1` as the compound, how does the outcome read?
A: The outcome was “active”.

Q: For `CCC(C)NC(=O)CCC(=O)OC1O[C@H]2OC3(C)CC[C@H]4[C@H](C)CCC(C1C)C24OO3` (some centres undefined), which outcome is on record?
A: The outcome was “active”.

Q: With `CCOc1ccc(-c2c(C)n(-c3ccc(OCC)cc3)c3[n+]2CCCCC3)cc1.[O-][Cl+3]([O-])([O-])[O-]` as the compound, how does the outcome read?
A: The outcome was “active”.

Q: With `NC(=O)c1cn(C2OC(CO)C(O)C2O)c2ncnc(N)c12.O` (centres undefined) as the compound, how does the outcome read?
A: The outcome was “active”.

Q: For `C[C@]12CCC3C(CCC4=CC(O)CC[C@@]43/C=N/O)C1(O)CCC2C1=CC(=O)OC1` (some centres undefined), which outcome is on record?
A: The outcome was “active”.

Q: How did the outcome turn out when `CC1=CC(=Cc2sc3ccccc3[n+]2C)C=C(C)O1.[O-][Cl+3]([O-])([O-])[O-]` was run?
A: Its outcome is “active”.

Q: With `COc1ccc(Oc2cc(NC(=O)c3nn(C)cc3[N+](=O)[O-])cc([N+](=O)[O-])c2)cc1` as the compound, how does the outcome read?
A: Its outcome is “active”.

Q: For `COc1ccc(-c2cc(-c3ccccc3)[n+](C)c(-c3ccccc3)c2)cc1.[O-][Cl+3]([O-])([O-])[O-]`, which outcome is on record?
A: The outcome was “active”.

Q: How did the outcome turn out when `COc1ccc(-[n+]2c(-c3ccccc3)cc(-c3ccc(C)cc3)cc2-c2ccccc2)cc1.[O-][Cl+3]([O-])([O-])[O-]` was run?
A: The outcome was “active”.

Q: With `O=C(c1ccc(Cl)cc1)C1CCCN(Cc2cccc3ncccc23)C1` (centres undefined) as the compound, how does the outcome read?
A: The outcome was “active”.

Q: With `CC(C)[C@H]1C(=O)O[C@H](C(C)C)C(=O)N(C)[C@@H](C(C)C)C(=O)O[C@H](C(C)C)C(=O)N(C)[C@@H](C(C)C)C(=O)O[C@H](C(C)C)C(=O)N1C` as the compound, how does the outcome read?
A: The outcome was “active”.

Q: With `Cc1nn(C(C)(C)C)c(C)c1/C=N/OC(=O)Nc1ccc(Cl)c(Cl)c1` as the compound, how does the outcome read?
A: Its outcome is “active”.

Q: For `C[C@@H]1O[C@@H](O[C@H]2C[C@@H](O)[C@]3(CO)[C@H]4[C@H](O)C[C@]5(C)[C@@H](C6=CC(=O)OC6)CC[C@]5(O)[C@@H]4CC[C@]3(O)C2)[C@H](O)[C@H](O)[C@H]1O`, which outcome is on record?
A: The outcome was “active”.

Q: With `C=C1C(=O)O[C@H]2C[C@@H](C)[C@@H]3C=CC(=O)[C@@]3(C)C[C@H]12` as the compound, how does the outcome read?
A: The outcome was “active”.

Q: With `CC(C)(C)c1ccc(CSc2cnn(C(C)(C)C)c(=O)c2Cl)cc1` as the compound, how does the outcome read?
A: The outcome was “active”.

Q: With `CCn1nc(-c2ccccc2)nc2c(=O)n(C)c(=O)nc1-2` as the compound, how does the outcome read?
A: Its outcome is “active”.

Q: With `CCCCN=C[C@]12CCC(O)CC1(O)CCC1[C@@H]2CC[C@]2(C)[C@H](C3C=CC(=O)O3)CCC12O` (some centres undefined) as the compound, how does the outcome read?
A: The outcome was “active”.

Q: How did the outcome turn out when `O=c1c2ccccc2nc(/C=C/c2ccccc2O)n1-c1ccccc1O` was run?
A: Its outcome is “active”.

Q: `CCOc1ccc(-c2cc(C)[n+](CCN(CC)CC)c(-c3ccc(OCC)cc3)c2)cc1.[O-][Cl+3]([O-])([O-])[O-]` was tested. Which outcome did it give?
A: Its outcome is “active”.

Q: Which outcome does the source give for `CC[C@@]1(O)C(=O)OCc2c1cc1n(c2=O)Cc2cc3ccccc3nc2-1` here?
A: The outcome was “active”.

Q: How did the outcome turn out when `CC(=O)OC[C@]12CCC(C)=C[C@H]1O[C@@H]1[C@H](O)[C@@H](OC(C)=O)[C@@]2(C)[C@]12CO2` was run?
A: Its outcome is “active”.

Q: With `Cc1nn(C(C)(C)C)c(C)c1/C=N/OC(=O)Nc1ccc(Cl)cc1` as the compound, how does the outcome read?
A: The outcome was “active”.

Q: Which outcome does the source give for `Cc1cccc(-n2c(/C=C/c3ccc([N+](=O)[O-])o3)nc3ccccc3c2=O)c1` here?
A: The outcome was “active”.
